Drawing on PubChem BioAssay AID588675 (Johns Hopkins Ion Channel Center, 2011), this text covers B-score for 102 molecules.

Out of some 310,000 compounds screened, about 1,900 (0.61%) were called active.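 How the source made its calls: active means plate-corrected calcium response at least 3 library SD above typical, normal starting fluorescence, not activating the receptor alone; inactive means the rest.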 Shown is part of a subset that was picked to be rich in actives.

Mas-related G-protein coupled receptor member X1 (Homo sapiens), sequence (Q96LB2 whole entry, looked up): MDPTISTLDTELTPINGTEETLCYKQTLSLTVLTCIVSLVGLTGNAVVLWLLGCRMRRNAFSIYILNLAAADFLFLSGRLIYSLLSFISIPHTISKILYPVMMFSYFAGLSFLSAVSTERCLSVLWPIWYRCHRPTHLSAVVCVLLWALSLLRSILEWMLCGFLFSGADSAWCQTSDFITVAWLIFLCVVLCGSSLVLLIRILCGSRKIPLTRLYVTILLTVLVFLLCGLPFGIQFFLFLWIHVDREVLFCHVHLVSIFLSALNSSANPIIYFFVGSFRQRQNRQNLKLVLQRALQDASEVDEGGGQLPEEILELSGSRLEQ

The assay concerns the target Mas-related G-protein coupled receptor member X1 (Homo sapiens) (UniProt Q96LB2). The assay is described as follows: allosteric enhancers of human MrgX1 signaling – HEK293 cells, Fluo-4 calcium flux, primary screen (AID 588675).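 Further: compound read alongside a low EC10 to EC30 dose of BAM8-22 agonist.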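 On B-score: peak minus trough fluorescence over baseline measured at the second addition.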 Conditions: MrgX1-HEK293, Fluo-4 calcium flux, FDSS, at 10 µM; hits give high values. (In general: Calcium assays in cells follow changes in intracellular calcium, usually with a dye or a luminescent sensor.)
Regarding `O=C(Nc1nnc(-c2ccccc2F)s1)c1ccccc1F`, the B-score entry is “inactive”.

Consider `Cc1ccc2nc(Nc3ccccc3)cc(C)c2c1`, for which the B-score is 14 (active).

Regarding `Cc1ccc(N/C(N)=N/c2nc(C(F)(F)F)cc(C(F)(F)F)n2)cc1`, the B-score was 38.3 (active).

`CCCCNS(=O)(=O)c1ccc(S(=O)(=O)n2cnc3ccccc32)cc1`: the B-score result was “inactive”.

Regarding `Cc1cccc(C)c1NC(=S)N(Cc1cccnc1)Cc1ccccc1Cl`, the B-score is 10.5 (active).

`O=C(c1cccc(-n2cccc2)c1)N1CCN(S(=O)(=O)c2ccc(F)cc2)CC1`: the B-score result was “inactive”.

As to `Cc1ccc(C(=O)Nc2nnc(-c3ccncc3)s2)o1`, the B-score result was “inactive”.

As to `Cc1ccc(S(=O)(=O)n2nc(OC(=O)C(C)(C)C)cc2N)cc1`, the B-score result is “inactive”.

For `Cc1cccc(C)c1NC(=O)N1CC=C(n2c(=O)[nH]c3ccccc32)CC1`, the B-score entry is “inactive”.

As for `COc1cccc(OC)c1C(=O)OCC(=O)/C(C#N)=C(\C)N`, the B-score entry is “inactive”.

Regarding `COCC(=O)Nc1c(I)c(C(=O)NCC(O)CO)c(I)c(C(=O)N(C)CC(O)CO)c1I` (configuration not stated), the B-score entry is “inactive”.

Consider `Cc1nnc(NCCO)c2ccccc12`, for which the B-score entry is “inactive”.

Turning to `O=C1c2ccccc2C(=O)C1c1ccccc1F`, the B-score result is “inactive”.

Consider `CN(C)S(=O)(=O)Oc1ccccc1C(=O)Nc1ccccc1Cl`, for which the B-score result was “inactive”.

In the case of `CCCN(CCC)C(=O)C1c2ccccc2Oc2ccccc21`, the B-score result was “inactive”.

`Cc1ccc(NS(=O)(=O)c2ccc3c(c2)oc(=O)n3C)c(C)c1`: the B-score result was “inactive”.

For the molecule `N/C(=N\OC(=O)CCn1cccc(C(F)(F)F)c1=O)c1ccc(OC(F)(F)F)cc1`, the B-score entry is “inactive”.

With `O=C(CNC(=O)OCc1ccccc1)Oc1cc2oc(=O)cc(-c3ccccc3)c2cc1Cl`, the B-score entry is “inactive”.

Consider `O=C(CN1C(=O)NC2(CCCCC2)C1=O)NCCC1=CCCCC1`, for which the B-score entry was “inactive”.

For the molecule `O=C1C(Cc2ccc(O)cc2)NC(=S)N1Cc1ccccc1` (configuration not stated), the B-score is 9.49 (active).

As for `COc1cccc2c(C)c(C(=O)O)[nH]c12`, the B-score result was “inactive”.

Turning to `Cc1ccc(C2C3=C(Nc4[nH]n(-c5ccccc5)c(=O)c42)c2ccccc2C3=O)cc1` (configuration not stated), the B-score entry is “inactive”.

With `O=C(O)C1=CCCN(CCON=C(c2ccccc2)c2ccccc2)C1`, the B-score result is “inactive”.

On to `Cc1ccc(CNS(=O)(=O)c2ccc3c(c2)N(C)CCO3)cc1`, for which the B-score result was “inactive”.

For `CCCC1OC23CCCCC2C(C#N)(C#N)C1(C#N)C(=N)O3` (configuration not stated), the B-score result is “inactive”.

Turning to `CN1/C(=C\C(=O)c2oc3ccccc3c2N)C(C)(C)c2ccccc21`, the B-score result is “inactive”.

As to `COc1ccc(CCNC(=S)NC(=O)/C=C/c2ccc(C)cc2)cc1OC`, the B-score entry was “inactive”.

In the case of `CSc1nc(C)nc2c1c(=O)n(C)c(=O)n2C`, the B-score entry was “inactive”.

In the case of `Cc1oc2cc([N+](=O)[O-])c(O)c([N+](=O)[O-])c2c1C(=O)c1ccc(Br)cc1`, the B-score entry is “inactive”.

Regarding `O=C(Nc1ccccc1N1CCCC1)c1ccc2ccccc2c1`, the B-score result was “inactive”.

For the molecule `Brc1ccc(C2=CC(c3ccco3)n3ncnc3N2)cc1` (configuration not stated), the B-score entry was “inactive”.

For the molecule `CC(=O)NS(=O)(=O)c1ccc(N/C(N)=N/c2nc(C)cc(C)n2)cc1`, the B-score result was “inactive”.

Regarding `COc1ccc(Cl)cc1NC(=O)CN(C)C(=O)c1cc(-c2cccs2)nn1-c1ccccc1`, the B-score result was “inactive”.

Consider `Cc1ccccc1-n1nc(SCC(=O)O)sc1=S`, for which the B-score entry is “inactive”.

Regarding `Nc1nc(SC23CC4CC(CC(C4)C2)C3)ns1`, the B-score result was “inactive”.

For the molecule `C/C(=N\Nc1ncc(Cl)cc1Cl)c1cccs1`, the B-score is 8.26 (active).

Take `Cc1nnc(SCC(=O)NC(=O)NC2CCCC2)n1N`: the B-score result is “inactive”.

As to `CCN(CC)C(=O)CC1(c2ccccc2OC)CCOC(C(C)C)C1` (configuration not stated), the B-score entry is “inactive”.

`C/C(=N\Nc1nc2ccccc2[nH]1)c1cccs1`: the B-score entry was “inactive”.

For `COC(=O)c1c(NC(=O)CN(c2ccc(C)c(C)c2)S(C)(=O)=O)sc2c1CCCC2`, the B-score is 11.7 (active).

For the molecule `Brc1ccccc1C1Nc2cccc3cccc(c23)N1`, the B-score was 11.9 (active).

Take `Cn1c(-c2sccc2OCc2cccc(C(F)(F)F)c2)n[nH]c1=S`: the B-score entry was “inactive”.

For the molecule `CCOC(=O)c1cccc(NC(=O)C2CCN(c3ncnc4c3nc3n4CCCCC3)CC2)c1`, the B-score entry was “inactive”.

Take `O=C(Oc1ccc(-c2nnco2)cc1)c1ccc(F)c(S(=O)(=O)N2CCOCC2)c1`: the B-score entry is “inactive”.

For the molecule `COc1ccc(OC)c(C(=O)c2ccc(Cl)cc2)c1`, the B-score entry is “inactive”.

With `S=C(NCC1CCCO1)N1CCN(c2ccc(Cl)c(Cl)c2)CC1` (configuration not stated), the B-score result is “inactive”.

As for `CCc1ccc(NC(=O)COC(=O)c2cccs2)cc1`, the B-score result was “inactive”.

As to `O=C(NCc1cccs1)C1CCN(S(=O)(=O)c2ccc3c(c2)OCCO3)CC1`, the B-score entry was “inactive”.

On to `Nc1cc(OC(=O)c2ccccc2Br)nn1S(=O)(=O)c1ccccc1`, for which the B-score is 7.83 (active).

Regarding `COC(=O)Cc1cc(=O)n(-c2nc3ccccc3s2)[nH]1`, the B-score was 7.64 (active).

Regarding `COc1ccc(-c2nc(N)ncc2-c2ccc(Cl)cc2)c(O)c1`, the B-score entry is “inactive”.

Consider `Cc1nc(-c2ccccc2)cn2c1nc1ccccc12`, for which the B-score entry is “inactive”.

As for `Cc1ccc(S(=O)(=O)N(C)c2ccc(OCC(=O)OCC(=O)N(CC#N)c3ccccc3)cc2)cc1`, the B-score result is “inactive”.

In the case of `NC(=O)c1c(Nc2nc3c(F)cccc3s2)sc2c1CCCC2`, the B-score is 8.33 (active).

For the molecule `CCOc1cccc(NC(=O)CC#N)c1`, the B-score result was “inactive”.

As to `COc1ccc(CCNc2nc3ccc(C)cc3n3cnnc23)cc1OC`, the B-score result was “inactive”.

Regarding `CC1(C)CC(=O)c2cnc3nc4ccccc4n3c2C1`, the B-score entry is “inactive”.

As for `C#CCOCCOCCOCCNc1nc(N2CCN(C(=O)CCCCCCCCCCNC(=O)[C@H](CCCCN)n3cc(C)nn3)CC2)nc(N2CCN(C(=O)CCCCCCCCCCNC(=O)[C@H](CO)n3cc(CCCSC)nn3)CC2)n1`, the B-score result was “inactive”.

With `CCOc1ccc2nc(N(CCCN(C)C)C(=O)c3ccc(C(=O)c4ccccc4)cc3)sc2c1`, the B-score entry was “inactive”.

Take `CC(C)OC(=O)c1ccc(COc2ccc3ccc(=O)oc3c2)o1`: the B-score entry was “inactive”.

`CC(C)(C)NC(=O)CSc1nnc(NC(=O)CCc2ccccc2)s1`: the B-score result is “inactive”.

`O=C(c1cc(-c2ccc(F)cc2)on1)N1CCN(c2ccc(F)cc2)CC1`: the B-score result is “inactive”.

For the molecule `CNC(=O)c1sc(Nc2ccc(OCc3ccccc3)cc2)nc1C`, the B-score entry was “inactive”.

In the case of `CN(CC(=O)Nc1cccc(F)c1)C(=O)C1CC(=O)N(CCc2ccccc2)C1` (configuration not stated), the B-score result is “inactive”.

In the case of `Cc1nn(-c2ccc([N+](=O)[O-])cc2)c(N)c1-c1ccccc1`, the B-score entry is “inactive”.

Consider `Cc1ccc(C)c(-c2nnc(NC(=O)CS(=O)(=O)c3ccccc3)o2)c1`, for which the B-score entry is “inactive”.

`COc1ccc(CNc2c(CO)cnc3c2cnn3C)cc1`: the B-score entry is “inactive”.

For the molecule `Cc1cccc(NC(=O)C(C)N2C(=O)C3C4CC(C(Br)C4Br)C3C2=O)c1` (configuration not stated), the B-score is 9.03 (active).

As to `COc1ccc(OC)c(-c2c(=O)n(OCc3ccccc3Br)c3ccccc3[n+]2[O-])c1`, the B-score result was “inactive”.

For the molecule `COc1ccc(CCNC(=O)C(Sc2ccccn2)c2ccccc2)cc1OC` (configuration not stated), the B-score was 8.72 (active).

Turning to `Cc1ccccc1NC(=O)c1nn(-c2ccc(F)c(F)c2)ccc1=O`, the B-score result is “inactive”.

Consider `FC(F)(F)c1ccc2nnc(-c3c(Cl)cccc3Cl)n2c1`, for which the B-score entry was “inactive”.

Consider `O=C(Nc1nc2c(F)cc(F)cc2s1)C1COc2ccccc2O1` (configuration not stated), for which the B-score was 9.52 (active).

In the case of `O=C(Nc1cccc(Cl)c1)c1cc(S(=O)(=O)N2CCCCC2)c[nH]1`, the B-score entry was “inactive”.

On to `CCCCn1c(N)c(N(CCC(C)C)C(=O)CC2OC(=O)c3ccccc32)c(=O)[nH]c1=O` (configuration not stated), for which the B-score entry is “inactive”.

In the case of `O=C1c2ccccc2C2=Nc3ccccc3SC(c3ccccc3F)C12` (configuration not stated), the B-score is 13.4 (active).

As for `CC(N=Cc1nc(-c2ccccc2)oc1O)c1ccccc1` (configuration not stated), the B-score entry was “inactive”.

On to `Cc1cc(/C=C2/C(=N)N3C(=NC2=O)SN=C3S(C)(=O)=O)c(C)n1-c1ccccc1`, for which the B-score was 11.8 (active).

Consider `CCOc1ccc(NC(=O)N2CCN(CC)CC2)cc1`, for which the B-score result is “inactive”.

As to `Cc1ccc(CN(Cc2cccnc2)C(=S)Nc2cccc(Cl)c2C)cc1`, the B-score result is “inactive”.

In the case of `Cn1nc(C(F)(F)F)c(-c2ccc(F)cc2)c1NC(=O)CSCC(=O)O`, the B-score entry was “inactive”.

For the molecule `COc1cc(C)c(C)cc1S(=O)(=O)N1CCCc2ccccc21`, the B-score was 7.48 (active).

Regarding `CC1(C)CC2CC(C)(CN2c2ncnc3ccc(Br)cc23)C1` (configuration not stated), the B-score was 13 (active).

As to `O=C(c1cc2c(s1)CCC2)N1CCN(c2ccccc2)CC1`, the B-score result was “inactive”.

Take `COC(CNC(=O)Cn1ncc2ccsc2c1=O)OC`: the B-score result is “inactive”.

As for `O=C(NC1CC1)C1CCCN(C(=O)NC2CCCCC2)C1` (configuration not stated), the B-score entry was “inactive”.

Regarding `Cc1ccc(-n2cnc3ncnc(-c4ccccc4)c32)cc1`, the B-score is 7.18 (active).

Take `CCOCc1nnc(NC(=O)CCS(=O)(=O)Cc2ccccc2)s1`: the B-score entry was “inactive”.

For the molecule `COc1ccc(NC(=O)CN(C)C(=O)c2cc(-c3ccc(C)o3)nc3ccccc23)cc1`, the B-score entry is “inactive”.

As to `CCOC(=O)C1CCN(S(=O)(=O)c2ccc3c(c2)N(C)C(=O)CC(=O)N3C)CC1`, the B-score entry was “inactive”.

Take `CC1CCN(CCCNC(=O)CN2C(=O)CSc3ccc(S(=O)(=O)N4CCCCC4)cc32)CC1`: the B-score entry was “inactive”.

On to `Cc1nonc1C1CCCN1Cc1nc(-c2ccc(F)cc2F)oc1C` (configuration not stated), for which the B-score is 7.14 (active).

Take `O=[N+]([O-])c1ccc2oc(-c3cccc(O)c3)nc2c1`: the B-score result was “inactive”.

Consider `CCCCCCCCCCCC(=O)O`, for which the B-score result is “inactive”.

Take `CC(C)Nc1nnc(SCC(=O)/C=C2\N(C)c3ccccc3C2(C)C)s1`: the B-score result was “inactive”.

Take `Cc1cc(C)c(NC(=O)CN2C(=O)NC(Cc3ccccc3)C2=O)c(C)c1` (configuration not stated): the B-score result was “inactive”.

Consider `CCOc1ccccc1Oc1cn[nH]c1-c1ccc(OC)cc1O`, for which the B-score entry was “inactive”.

For `CC1CCN(S(=O)(=O)c2ccc3[nH]c(=O)ccc3c2)CC1`, the B-score result was “inactive”.

For the molecule `N#CCCCn1c(O)c(N=NC(=O)C(O)c2ccccc2)c2ccccc21` (configuration not stated), the B-score entry was “inactive”.

Regarding `COc1ccc(C(=O)NCc2nnc(SCC(=O)Nc3cccc(OC)c3)o2)cc1`, the B-score result is “inactive”.

As for `Cc1ccc(-n2[nH]c(C)c(/C=N/N3C(=O)c4cccc5cccc(c45)C3=O)c2=O)cc1`, the B-score result was “inactive”.

Consider `CCN(CC(=O)Nc1c(F)cccc1F)C(=O)c1ccc(Sc2nncn2C)c([N+](=O)[O-])c1`, for which the B-score entry is “inactive”.
